Test results reported in paper PMC5349851, “Combinatorial bZIP dimers display complex DNA-binding specificity landscapes”.

What was measured:
Experiment in all cases: SELEX-seq (CSI, HT-SELEX, round 3); SELEX-seq: 1x PBS (10 mM phosphate, 137 mM NaCl, 2.7 mM KCl) pH 7.6, 2.5 mM DTT, 50 ng/ul poly dI-dC, 0.1% BSA, 50 nM biotinylated bZIP (1:3 with partner for heterodimers), 100 nM library, room temperature, 1 h, 3 rounds; high values mean tight binding
Conditions in all cases: protein: recombinant;recombinant; copies: 1;1; dsDNA, one strand shown
FOS;CEBPG = FOS;CEBPG (Homo sapiens;Homo sapiens, UniProt P01100;P53567 128-201;52-130, |)
JUN;ATF3 = JUN;ATF3 (Homo sapiens;Homo sapiens, UniProt P05412;P18847 243-316;77-150, |)
JUN;JUN = JUN;JUN (Homo sapiens;Homo sapiens, UniProt P05412;P05412 243-316;243-316, |)
ATF4;CEBPG = ATF4;CEBPG (Homo sapiens;Homo sapiens, UniProt P18848;P53567 269-346;52-130, |)
ATF4;CEBPA = ATF4;CEBPA (Homo sapiens;Homo sapiens, UniProt P18848;P49715 269-346;273-345, |)
ATF4;ATF4 = ATF4;ATF4 (Homo sapiens;Homo sapiens, UniProt P18848;P18848 269-346;269-346, |)
BATF3;ATF3 = target: T1, BATF3;ATF3 (Homo sapiens;Homo sapiens, UniProt Q9NR55;P18847 26-99;77-150, |)
T1 sequence 1: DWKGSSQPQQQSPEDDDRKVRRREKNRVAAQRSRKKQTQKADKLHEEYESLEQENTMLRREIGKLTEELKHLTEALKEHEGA
T1 sequence 2: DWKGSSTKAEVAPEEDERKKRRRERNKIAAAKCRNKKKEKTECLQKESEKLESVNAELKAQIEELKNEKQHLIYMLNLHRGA

BATF3;ATF4 = BATF3;ATF4 (Homo sapiens;Homo sapiens, UniProt Q9NR55;P18848 26-99;269-346, |)
BATF3;BATF3 = target: T2, BATF3;BATF3 (Homo sapiens;Homo sapiens, UniProt Q9NR55;Q9NR55 26-99;26-99, |)
T2 sequence 1: T1 sequence 1
T2 sequence 2: T1 sequence 1

ATF2;ATF2 = target: T3, ATF2;ATF2 (Homo sapiens;Homo sapiens, UniProt P15336;P15336 343-417;343-417, |)
T3 sequence 1: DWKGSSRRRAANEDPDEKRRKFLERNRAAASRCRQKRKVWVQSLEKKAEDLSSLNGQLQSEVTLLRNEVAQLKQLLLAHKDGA
T3 sequence 2: T3 sequence 1

JUNB;ATF3 = target: T4, JUNB;ATF3 (Homo sapiens;Homo sapiens, UniProt P17275;P18847 259-332;77-150, |)
T4 sequence 1: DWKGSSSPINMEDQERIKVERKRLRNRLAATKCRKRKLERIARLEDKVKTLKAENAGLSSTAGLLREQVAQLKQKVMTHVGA
T4 sequence 2: T1 sequence 2

JUNB;CEBPG = target: T5, JUNB;CEBPG (Homo sapiens;Homo sapiens, UniProt P17275;P53567 259-332;52-130, |)
T5 sequence 1: T4 sequence 1
T5 sequence 2: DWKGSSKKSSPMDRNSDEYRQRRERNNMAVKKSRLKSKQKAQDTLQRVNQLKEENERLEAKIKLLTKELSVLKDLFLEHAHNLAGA

JUNB;JUN = JUNB;JUN (Homo sapiens;Homo sapiens, UniProt P17275;P05412 259-332;243-316, |)
JUNB;ATF4 = JUNB;ATF4 (Homo sapiens;Homo sapiens, UniProt P17275;P18848 259-332;269-346, |)
JUNB;BATF3 = target: T6, JUNB;BATF3 (Homo sapiens;Homo sapiens, UniProt P17275;Q9NR55 259-332;26-99, |)
T6 sequence 1: T4 sequence 1
T6 sequence 2: T1 sequence 1

JUNB;ATF2 = target: T7, JUNB;ATF2 (Homo sapiens;Homo sapiens, UniProt P17275;P15336 259-332;343-417, |)
T7 sequence 1: T4 sequence 1
T7 sequence 2: T3 sequence 1

CEBPG;CEBPG = target: T8, CEBPG;CEBPG (Homo sapiens;Homo sapiens, UniProt P53567;P53567 52-130;52-130, |)
T8 sequence 1: T5 sequence 2
T8 sequence 2: T5 sequence 2

CEBPA;CEBPA = CEBPA;CEBPA (Homo sapiens;Homo sapiens, UniProt P49715;P49715 273-345;273-345, |)
XBP1;XBP1 = target: T9, XBP1;XBP1 (Homo sapiens;Homo sapiens, UniProt P17861;P17861 61-138;61-138, |)
T9 sequence 1: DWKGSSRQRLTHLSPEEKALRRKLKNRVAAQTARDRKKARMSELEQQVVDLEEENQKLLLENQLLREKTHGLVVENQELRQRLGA
T9 sequence 2: T9 sequence 1

DBP;DBP = target: T10, DBP;DBP (Homo sapiens;Homo sapiens, UniProt Q10586;Q10586 246-324;246-324, |)
T10 sequence 1: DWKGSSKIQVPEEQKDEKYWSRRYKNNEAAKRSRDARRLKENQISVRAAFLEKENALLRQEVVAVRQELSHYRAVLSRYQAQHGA
T10 sequence 2: T10 sequence 1

ATF4;ATF4, sequence (P18848 other isoform, or with tags, fused parts or gaps |, chain 1 of 2): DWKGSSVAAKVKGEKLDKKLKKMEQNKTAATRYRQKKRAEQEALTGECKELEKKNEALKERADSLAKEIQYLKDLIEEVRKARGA
ATF4;ATF4, sequence (P18848 other isoform, or with tags, fused parts or gaps |, chain 2 of 2): as the sequence (P18848 other isoform, or with tags, fused parts or gaps |, chain 1 of 2) above
ATF4;CEBPG, sequence (P18848 other isoform, or with tags, fused parts or gaps |): as the sequence (P18848 other isoform, or with tags, fused parts or gaps |, chain 1 of 2) above
JUNB;ATF4, sequence (P18848 other isoform, or with tags, fused parts or gaps |): as the sequence (P18848 other isoform, or with tags, fused parts or gaps |, chain 1 of 2) above
ATF4;CEBPA, sequence (P18848 other isoform, or with tags, fused parts or gaps |, chain 1 of 2): as above
ATF4;CEBPA, sequence (P49715 other isoform, or with tags, fused parts or gaps |, chain 2 of 2): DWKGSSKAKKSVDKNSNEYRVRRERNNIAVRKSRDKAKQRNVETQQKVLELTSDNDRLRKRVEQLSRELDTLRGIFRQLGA
FOS;CEBPG, sequence (P01100 other isoform, or with tags, fused parts or gaps |): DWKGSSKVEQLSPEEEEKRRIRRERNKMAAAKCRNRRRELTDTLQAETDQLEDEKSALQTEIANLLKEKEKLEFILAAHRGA
JUNB;JUN, sequence (P05412 other isoform, or with tags, fused parts or gaps |): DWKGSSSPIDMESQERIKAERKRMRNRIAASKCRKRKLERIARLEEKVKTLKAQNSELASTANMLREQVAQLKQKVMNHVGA
JUN;ATF3, sequence (P05412 other isoform, or with tags, fused parts or gaps |): as above
JUN;JUN, sequence (P05412 other isoform, or with tags, fused parts or gaps |, chain 1 of 2): as the sequence (P05412 other isoform, or with tags, fused parts or gaps |) above
JUN;JUN, sequence (P05412 other isoform, or with tags, fused parts or gaps |, chain 2 of 2): as the sequence (P05412 other isoform, or with tags, fused parts or gaps |) above
CEBPA;CEBPA, sequence (P49715 other isoform, or with tags, fused parts or gaps |, chain 1 of 2): as the sequence (P49715 other isoform, or with tags, fused parts or gaps |, chain 2 of 2) above
CEBPA;CEBPA, sequence (P49715 other isoform, or with tags, fused parts or gaps |, chain 2 of 2): as above

| Sequence | binding signal (FOS;CEBPG) | binding signal (JUN;ATF3) | binding signal (JUN;JUN) | binding signal (ATF4;CEBPG) | binding signal (ATF4;CEBPA) | binding signal (ATF4;ATF4) | binding signal (BATF3;ATF3) | binding signal (BATF3;ATF4) | binding signal (BATF3;BATF3) | binding signal (ATF2;ATF2) | binding signal (JUNB;ATF3) | binding signal (JUNB;CEBPG) | binding signal (JUNB;JUN) | binding signal (JUNB;ATF4) | binding signal (JUNB;BATF3) | binding signal (JUNB;ATF2) | binding signal (CEBPG;CEBPG) | binding signal (CEBPA;CEBPA) | binding signal (XBP1;XBP1) | binding signal (DBP;DBP) |
| --- | --- | --- | --- | --- | --- | --- | --- | --- | --- | --- | --- | --- | --- | --- | --- | --- | --- | --- | --- | --- |
| CCTGACGTCA | 0.0189 relative CSI intensity (max = 1) | 0.177 relative CSI intensity (max = 1) | 0.0544 relative CSI intensity (max = 1) | 0.0346 relative CSI intensity (max = 1) | 0.127 relative CSI intensity (max = 1) | 0.0219 relative CSI intensity (max = 1) | 0.0499 relative CSI intensity (max = 1) | 0.0241 relative CSI intensity (max = 1) | 0.0069 relative CSI intensity (max = 1) | 0.144 relative CSI intensity (max = 1) | 0.031 relative CSI intensity (max = 1) | 0.00362 relative CSI intensity (max = 1) | 0.0172 relative CSI intensity (max = 1) | 0.0113 relative CSI intensity (max = 1) | 0.0239 relative CSI intensity (max = 1) | 0.0143 relative CSI intensity (max = 1) | – | – | – | – |
| ATGACGTCAT | 0.508 relative CSI intensity (max = 1) | 0.367 relative CSI intensity (max = 1) | 1 relative CSI intensity (max = 1) | 0.465 relative CSI intensity (max = 1) | 0.584 relative CSI intensity (max = 1) | 1 relative CSI intensity (max = 1) | 0.146 relative CSI intensity (max = 1) | 0.748 relative CSI intensity (max = 1) | 0.904 relative CSI intensity (max = 1) | 1 relative CSI intensity (max = 1) | 1 relative CSI intensity (max = 1) | 0.0649 relative CSI intensity (max = 1) | 0.769 relative CSI intensity (max = 1) | 1 relative CSI intensity (max = 1) | 1 relative CSI intensity (max = 1) | 1 relative CSI intensity (max = 1) | 0.00362 relative CSI intensity (max = 1) | 0.015 relative CSI intensity (max = 1) | 0.222 relative CSI intensity (max = 1) | 0.0564 relative CSI intensity (max = 1) |
| ATGACGGAAT | 0.0215 relative CSI intensity (max = 1) | 0.0994 relative CSI intensity (max = 1) | 0.0116 relative CSI intensity (max = 1) | 0.0162 relative CSI intensity (max = 1) | 0.133 relative CSI intensity (max = 1) | – | 0.00122 relative CSI intensity (max = 1) | 0.00174 relative CSI intensity (max = 1) | – | 0.0134 relative CSI intensity (max = 1) | 0.00128 relative CSI intensity (max = 1) | 0.00175 relative CSI intensity (max = 1) | 0.0196 relative CSI intensity (max = 1) | – | 0.00175 relative CSI intensity (max = 1) | – | – | – | – | – |
| ATGACGCAAT | 0.92 relative CSI intensity (max = 1) | 0.267 relative CSI intensity (max = 1) | 0.0387 relative CSI intensity (max = 1) | 1 relative CSI intensity (max = 1) | 0.929 relative CSI intensity (max = 1) | – | 0.00445 relative CSI intensity (max = 1) | 0.00858 relative CSI intensity (max = 1) | 0.00125 relative CSI intensity (max = 1) | 0.0881 relative CSI intensity (max = 1) | 0.0139 relative CSI intensity (max = 1) | 0.308 relative CSI intensity (max = 1) | 0.0103 relative CSI intensity (max = 1) | 0.0028 relative CSI intensity (max = 1) | 0.026 relative CSI intensity (max = 1) | 0.00356 relative CSI intensity (max = 1) | 0.307 relative CSI intensity (max = 1) | 0.292 relative CSI intensity (max = 1) | 0.00105 relative CSI intensity (max = 1) | 0.0702 relative CSI intensity (max = 1) |
| ATGATGCAAT | 0.64 relative CSI intensity (max = 1) | 0.136 relative CSI intensity (max = 1) | 0.00263 relative CSI intensity (max = 1) | 0.965 relative CSI intensity (max = 1) | 1 relative CSI intensity (max = 1) | – | 0.00189 relative CSI intensity (max = 1) | 0.00441 relative CSI intensity (max = 1) | – | 0.00515 relative CSI intensity (max = 1) | – | 0.252 relative CSI intensity (max = 1) | 0.0548 relative CSI intensity (max = 1) | – | 0.00368 relative CSI intensity (max = 1) | – | 0.133 relative CSI intensity (max = 1) | 0.124 relative CSI intensity (max = 1) | – | 0.00594 relative CSI intensity (max = 1) |
| ATGACGTAAT | 0.482 relative CSI intensity (max = 1) | 0.313 relative CSI intensity (max = 1) | 0.091 relative CSI intensity (max = 1) | 0.652 relative CSI intensity (max = 1) | 0.695 relative CSI intensity (max = 1) | 0.00204 relative CSI intensity (max = 1) | 0.0292 relative CSI intensity (max = 1) | 0.048 relative CSI intensity (max = 1) | 0.0127 relative CSI intensity (max = 1) | 0.289 relative CSI intensity (max = 1) | 0.166 relative CSI intensity (max = 1) | 0.17 relative CSI intensity (max = 1) | 0.0997 relative CSI intensity (max = 1) | 0.0439 relative CSI intensity (max = 1) | 0.0919 relative CSI intensity (max = 1) | 0.151 relative CSI intensity (max = 1) | 0.0508 relative CSI intensity (max = 1) | 0.0784 relative CSI intensity (max = 1) | 0.00422 relative CSI intensity (max = 1) | 0.487 relative CSI intensity (max = 1) |
